We go through 6 compounds from PubChem BioAssay (NCATS).

Inconclusive results are not listed. Active and inactive are the calls of the source. Unless noted, the call rests on the fitted dose curve; in most records, active means well fitted curve in the direction sought with a large enough effect; inconclusive means small, poorly fitted or top-dose-only effect, or another doubt; inactive means no such curve, though single readings can be large; an effect the other way counts as inactive or inconclusive.

A short description of experiment [1]: Validation of Assay for Modulators of Lamin A Splicing (AID 1459; active means well fitted curve in the direction sought with a large enough effect in the signal ratio; the % refers to the signal ratio;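 further: cells exposed to compound for two days before reading; 0% is about no effect; ratio rise marks activators and ratio drop marks inhibitors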). Put shortly:
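S3 HeLa cells stably expressing a lamin A-EGFP splicing minigene and DsRed2 were seeded at 600 cells/well in Opti-MEM with 2% FBS, pin-dosed, and incubated 48 hrs at 37 °C, 5% CO2. Laser-scanning cytometry (488 nm) gave GFP/RFP total intensity ratio.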

Experiment [2] has as its target DNA repair nuclease/redox regulator APEX1 (Homo sapiens) (UniProt P27695). As to the kind of experiment: qHTS Validation Assay for Inhibitors of the Human Apurinic/apyrimidinic Endonuclease 1 (APE1) (AID 1705;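 further: TAMRA fluorescence gain over two minutes as APE1 cuts a quenched THF abasic duplex; on the % scale 0 is the no-effect control and ±100 the full control effect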). The procedure, abridged:
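Human APE1 was preincubated with compound for 15 min at room temperature, then 50 nM (final) THF-abasic double-stranded DNA substrate bearing 5'-TAMRA and 3'-BHQ-2 was added. Incision-driven fluorescence rise (ex 525/em 598 nm) was read kinetically.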

Experiment [3] is described as follows: Counterscreen for APE1 Inhibitors: Fluorescent Dye Displacement Validation Assay (AID 1707).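 Further: plate controls were ThO with dsDNA and no compound for no effect and ThO without dsDNA for full effect.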 Put shortly: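 Assay buffer: Tris-HCl pH7.5 with 50mM NaCl, 2 mM MgCl2, 0.01% Tween-20. Dye 250 nM, duplex 50 nM final. Readout: decrease in ThO endpoint fluorescence, 480 nm excitation, 540 nm emission.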
On the technique in general: A counterscreen serves to expose hits that act by an unwanted route or on another target.

A short description of experiment [4]: qHTS for differential inhibitors of proliferation of Plasmodium falciparum line GB4 (AID 1816).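 Further: parasite growth measured after 72 h incubation; 0% = vehicle DMSO and -100% = reference inhibitor.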 The following applies: Potency: Plasmodium falciparum GB4 proliferation inhibition.
A short description of experiment [5]: qHTS for differential inhibitors of proliferation of Plasmodium falciparum line 3D7 (AID 1876;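 further: parasite growth measured after three days of culture; 0% = vehicle wells and -100% = reference inhibitor wells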). (In general: Quantitative high-throughput screening tests each substance at several concentrations.)
The nature of experiment [6]: qHTS for differential inhibitors of proliferation of Plasmodium falciparum line D10 (AID 1877).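 Further: parasites grown with compound for 72 h before DNA staining; plate controls were vehicle wells for no effect and reference inhibitor wells for full effect.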
Experiment [7] in a line: qHTS for differential inhibitors of proliferation of Plasmodium falciparum line HB3 (AID 1886).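 Further: parasites grown with compound for 72 h before SYBR Green readout; plate controls were vehicle for no effect and reference inhibitor for full effect.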 The following applies: Potency: Plasmodium falciparum HB3 proliferation inhibition.
Experiment [8] addresses ATP-dependent DNA helicase Q1 (Homo sapiens) (UniProt P46063). As to the kind of experiment: qHTS Validation Assay for Inhibitors of RecQ-Like Dna Helicase 1 (RECQ1) (AID 2353).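 Further: plate controls were DMSO vehicle for no effect and enzyme-free control for full effect.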 The procedure, abridged:
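50 nM RECQ1T1 preincubated 15 min with compound in Tris pH 8.0 buffer with MgCl2, DTT, Tween-20 and 2.5 ug/ml poly(dI-dC); started with 200 nM TAMRA/BHQ-2 forked duplex and 2 mM ATP. Unwinding read as fluorescence (525/598 nm), two reads 2 h apart.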

Experiment [9] in a line: Validation screen for small molecules that induce DNA re-replication in MCF 10A normal breast cells (AID 463097). Further: 0% is about no effect; nearly all actives have a fitted effect of over 60% in size. Put shortly: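 Readout: Hoechst nuclear fluorescence intensity, 405 ex / 500-530 em, by scanning plate imager; re-replication scored as increase in nuclei with elevated DNA content. Cells exposed to compound 48 hr, 37 C, 5% CO2 beforehand.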
A short description of experiment [10]: Quantitative high throughput screen for delayed death inhibitors of the malarial parasite plastid, 48 hour incubation (AID 488752). Further: on the % scale 0 is the no-effect control and ±100 the full control effect; nearly all actives have a fitted effect of over 65% in size. Put shortly: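 Erythrocytes infected with P. falciparum carrying an integrated firefly luciferase reporter (2% hematocrit, 0.1% parasitemia final) were exposed to compounds in RPMI 1640/0.5% Albumax for 48 h at 37 C, 5% CO2. Growth inhibition was scored as reduced luminescence.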

Experiment [11] has as its target Transient receptor potential cation channel subfamily V member 1 (Homo sapiens) (UniProt Q8NER1). As to the kind of experiment: HTS Assay for Compounds that Act as Enhancers of the Vanilloid Receptor 1 (AID 488979). Further: 0% is about no effect. The procedure, abridged: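 Calcium influx kinetics via Fluo-8 (480/520 nm) in TRPV1-expressing cells, 2000/well cultured overnight at 35.5C. Compound-alone read 3 min (agonist phase), followed by EC20 capsaicin challenge for 2 min (enhancer phase).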

For experiment [12], the target named is Thyrotropin receptor (Homo sapiens) (UniProt P16473). As to the kind of experiment: qHTS Assay for Antagonists of the Thyroid Stimulating Hormone Receptor (AID 488980). Further: 0% is about no effect. The procedure, abridged: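 HEK293 cells transfected with human TSHR, suspended in HEPES-buffered HBSS with 70 uM RO 20-1724, were treated with compounds plus TSH at EC80 (4 nM final). cAMP was measured by competitive HTRF (cryptate anti-cAMP antibody, cAMP-d2 acceptor).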

In experiment [13] the target is Thyrotropin-releasing hormone receptor (Homo sapiens) (UniProt P34981). As to the kind of experiment: qHTS for Small Molecule Agonists and Allosteric Enhancers of Human TRH Receptor: Validation Screen for Agonists (AID 493127;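 active means calcium activation more than 3 SD above the typical response in the agonist read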;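 further: intracellular calcium rise by fluo-8 fluorescence before TRH EC20 addition; 0% is about no effect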). Particulars: TRH receptor agonist cell assay; at 2 µM; stronger effect = higher value. The procedure, abridged:
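TRHR-expressing cells were plated overnight in serum-containing medium, then loaded with fluo-8 calcium dye at room temperature for 30 min–1.5 h. After a 10 s baseline, compound was pin-transferred and calcium fluorescence (ex 480/em 530) read kinetically for agonist response.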

The target of experiment [14] is Galactokinase (Homo sapiens) (UniProt P51570). As to the kind of experiment: qHTS Validation Assay for Inhibitors of Human Galactokinase (GALK) (AID 493189). Further: 0% is about no effect. The procedure, abridged: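 GALK (5 nM) with 35 uM ATP and 100 uM galactose in HEPES pH8.0, MgCl2, NaCl, DTT, BSA; 1 h at room temperature. Residual ATP read by Kinase-Glo Plus luminescence after 10 min.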
A short description of experiment [15]: Validation screen for small molecules that induce DNA re-replication in SW480 colon adenocarcinoma cells (AID 504364). Further: 0% is about no effect. The procedure, abridged: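 SW480 cells seeded at 250 per well were exposed to compound or DMSO for 48 hr at 37 C, 5% CO2, then stained with Hoechst for 40 min. DNA content per nucleus was imaged (405 nm ex, 500-530 nm em).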
A short description of experiment [16]: qHTS Assay for Lipid Storage Modulators (AID 1519; calls by dose curve; on activity change, negative = inhibition: on the % scale 0 is the no-effect control and ±100 the full control effect). Particulars: Drosophila S3 cells, BODIPY lipid droplet/cell ratio, laser cytometry, cells loaded with oleic acid; for activity change, negative = inhibition: at 57.5 µM (top of the series). Put shortly:
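Cells seeded at 5,000 per well were treated with compounds over a concentration series and loaded with oleic acid (400 uM, as added). Lipid droplet fluorescence (488 nm excitation, 500-530 nm channel) was read by laser-scanning cytometry and normalized to 20 uM Triacsin C.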

Experiment [17] is described as follows: Quantitative high throughput screen for delayed death inhibitors of the malarial parasite plastid, 96 hour incubation (AID 488745). Further: on the % scale 0 is the no-effect control and ±100 the full control effect; nearly all actives have a fitted effect of over 70% in size. The procedure, abridged:
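P. falciparum carrying an integrated firefly luciferase reporter, grown in erythrocytes (2% hematocrit, 0.1% parasitemia final) in RPMI 1640/0.5% Albumax, was exposed to compound for 96 h (two generations) at 37 C, 5% CO2. Luminescence decrease indicated growth inhibition.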

Experiment [18] has as its target Glutathione peroxidase 1 (Homo sapiens) (UniProt P07203). As to the kind of experiment: Primary qHTS Assay for Inhibitors of Recombinant Selenoprotein Glutathione Peroxidase 1 (GPX1) (AID 1845191). Further: nearly all actives have a fitted effect of over 65% in size. The procedure, abridged: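 10 nM GPX1 + cpd, 30 min RT; start w/ 1 mM GSH, 0.5 mM cumene hydroperoxide, 0.5 mM NADPH, 100 nM GR, 0.01% BSA; buffer 50 mM Tris-HCl pH 7.5, 2 mM EDTA, 150 mM NaCl; Fl 340/450, 0 & 15 min.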

Experiment [19] is described as follows: qHTS drug screen for cell cycle checkpoint inhibitors in PARPi-resistant BRCA-mutant ovarian cancer cell lines. (AID 1963452; calls by dose curve; further: potency means the concentration at half of the fitted maximal effect). The following applies: PEO1/OlaR viability, CellTiter-Glo luminescence, 96 h; for Z-AUC: stronger effect = lower value. Put shortly: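 PEO1, PEO4 and PEO1/OlaR ovarian cancer cells, 600 per well, exposed 96 h at 37C to a dilution series. Viability read by CellTiter-Glo luminescence, normalized to DMSO and empty wells; activity summarized as Z-AUC.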

Experiment [20] is described as follows: qHTS assay to identify inhibitors of the type 1 interferon - major histocompatibility complex class I in skeletal muscle: Counter screen cell viability and HiBit confirmation (AID 1347412). Further: on the % scale 0 is the no-effect control and ±100 the full control effect; nearly all actives have a fitted effect of over 60% in size. Particulars: iHSKM muscle cells + IFN-b, HiBiT or CellTiter-Glo, 24 h; Viability; at 45.9 µM (top of the series). The procedure, abridged: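 HLA-B*08:01–HiBiT knock-in immortalized human myoblasts (C25cl48) stimulated with 4.0 ng/ml human IFN-beta and dosed with compound in a 12-point 1:3 titration (top final 46 uM). After 24 hrs at 37 C, HiBiT lytic luminescence or CellTiter Glo ATP read out.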

Setting [21] is: measured here: cell count channel max response.
The mark [22] stands for this setting: measured here: lipid channel max response.

Chain of Thyrotropin receptor (Homo sapiens) (P16473 whole entry, looked up): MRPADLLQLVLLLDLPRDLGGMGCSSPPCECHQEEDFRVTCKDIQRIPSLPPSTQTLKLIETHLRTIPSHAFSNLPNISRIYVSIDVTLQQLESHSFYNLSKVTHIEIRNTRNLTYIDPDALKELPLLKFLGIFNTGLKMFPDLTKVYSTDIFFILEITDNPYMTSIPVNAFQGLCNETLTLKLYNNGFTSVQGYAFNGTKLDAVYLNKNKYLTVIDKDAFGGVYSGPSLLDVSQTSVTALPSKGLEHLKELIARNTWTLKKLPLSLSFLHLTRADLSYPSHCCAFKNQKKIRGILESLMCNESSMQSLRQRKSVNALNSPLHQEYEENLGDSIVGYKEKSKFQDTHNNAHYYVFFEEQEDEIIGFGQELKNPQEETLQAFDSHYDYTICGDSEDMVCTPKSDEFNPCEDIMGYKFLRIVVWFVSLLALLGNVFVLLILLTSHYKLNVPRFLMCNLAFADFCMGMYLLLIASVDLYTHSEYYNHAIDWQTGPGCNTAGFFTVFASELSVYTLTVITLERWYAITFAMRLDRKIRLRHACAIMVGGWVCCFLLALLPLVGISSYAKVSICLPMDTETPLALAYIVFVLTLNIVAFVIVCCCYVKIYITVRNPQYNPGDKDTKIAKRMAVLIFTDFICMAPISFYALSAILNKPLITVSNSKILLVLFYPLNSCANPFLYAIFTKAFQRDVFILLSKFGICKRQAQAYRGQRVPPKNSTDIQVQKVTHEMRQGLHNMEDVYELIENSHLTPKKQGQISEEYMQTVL
Chain of DNA repair nuclease/redox regulator APEX1 (Homo sapiens) (P27695 whole entry, looked up): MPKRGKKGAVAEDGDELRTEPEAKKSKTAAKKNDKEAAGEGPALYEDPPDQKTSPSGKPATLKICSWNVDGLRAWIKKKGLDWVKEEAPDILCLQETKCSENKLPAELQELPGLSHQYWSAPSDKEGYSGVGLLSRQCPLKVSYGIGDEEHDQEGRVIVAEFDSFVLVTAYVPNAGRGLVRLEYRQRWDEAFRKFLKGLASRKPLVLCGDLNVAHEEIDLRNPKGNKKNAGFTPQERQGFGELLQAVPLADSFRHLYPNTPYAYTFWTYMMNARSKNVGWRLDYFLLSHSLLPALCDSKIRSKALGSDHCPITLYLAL
Chain of Galactokinase (Homo sapiens) (P51570 whole entry, looked up): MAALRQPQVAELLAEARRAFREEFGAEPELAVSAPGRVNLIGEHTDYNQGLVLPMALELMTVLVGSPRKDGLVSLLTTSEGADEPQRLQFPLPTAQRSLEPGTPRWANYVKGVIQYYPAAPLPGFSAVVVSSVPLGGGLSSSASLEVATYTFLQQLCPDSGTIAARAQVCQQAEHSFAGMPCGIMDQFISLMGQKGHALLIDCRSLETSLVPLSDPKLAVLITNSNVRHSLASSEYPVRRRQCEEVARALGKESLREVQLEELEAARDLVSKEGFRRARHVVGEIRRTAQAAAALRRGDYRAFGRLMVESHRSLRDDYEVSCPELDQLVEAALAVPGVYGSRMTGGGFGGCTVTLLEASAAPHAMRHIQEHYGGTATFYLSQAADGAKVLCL
Chain of Thyrotropin-releasing hormone receptor (Homo sapiens) (P34981 whole entry, looked up): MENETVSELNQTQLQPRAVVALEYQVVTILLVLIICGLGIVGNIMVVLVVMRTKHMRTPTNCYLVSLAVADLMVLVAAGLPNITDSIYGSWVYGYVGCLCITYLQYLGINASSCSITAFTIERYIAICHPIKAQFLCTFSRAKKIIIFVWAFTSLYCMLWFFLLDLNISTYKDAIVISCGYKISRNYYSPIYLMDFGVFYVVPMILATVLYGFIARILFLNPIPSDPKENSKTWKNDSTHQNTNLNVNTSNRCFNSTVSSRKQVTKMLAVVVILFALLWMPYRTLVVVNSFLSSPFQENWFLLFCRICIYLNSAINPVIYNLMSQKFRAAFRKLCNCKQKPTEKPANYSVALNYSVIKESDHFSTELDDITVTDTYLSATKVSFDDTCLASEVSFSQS
Chain of ATP-dependent DNA helicase Q1 (Homo sapiens) (P46063 whole entry, looked up): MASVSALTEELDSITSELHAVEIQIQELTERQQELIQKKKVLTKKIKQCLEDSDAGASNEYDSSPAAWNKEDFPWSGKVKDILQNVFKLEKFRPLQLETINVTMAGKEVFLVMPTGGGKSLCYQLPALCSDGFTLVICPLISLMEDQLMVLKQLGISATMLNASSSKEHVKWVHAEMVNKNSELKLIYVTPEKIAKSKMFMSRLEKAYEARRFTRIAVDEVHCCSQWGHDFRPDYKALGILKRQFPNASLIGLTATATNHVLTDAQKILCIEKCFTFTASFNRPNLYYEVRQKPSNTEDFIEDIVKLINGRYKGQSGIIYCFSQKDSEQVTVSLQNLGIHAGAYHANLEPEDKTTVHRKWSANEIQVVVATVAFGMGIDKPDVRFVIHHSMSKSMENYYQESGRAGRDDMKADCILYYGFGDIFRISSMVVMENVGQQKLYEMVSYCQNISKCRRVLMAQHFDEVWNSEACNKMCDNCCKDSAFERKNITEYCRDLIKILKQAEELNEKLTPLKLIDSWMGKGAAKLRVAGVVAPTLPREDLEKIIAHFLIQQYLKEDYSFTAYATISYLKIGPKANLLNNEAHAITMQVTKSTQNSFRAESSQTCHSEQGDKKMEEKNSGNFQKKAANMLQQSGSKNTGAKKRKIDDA
Chain of Transient receptor potential cation channel subfamily V member 1 (Homo sapiens) (Q8NER1 whole entry, looked up): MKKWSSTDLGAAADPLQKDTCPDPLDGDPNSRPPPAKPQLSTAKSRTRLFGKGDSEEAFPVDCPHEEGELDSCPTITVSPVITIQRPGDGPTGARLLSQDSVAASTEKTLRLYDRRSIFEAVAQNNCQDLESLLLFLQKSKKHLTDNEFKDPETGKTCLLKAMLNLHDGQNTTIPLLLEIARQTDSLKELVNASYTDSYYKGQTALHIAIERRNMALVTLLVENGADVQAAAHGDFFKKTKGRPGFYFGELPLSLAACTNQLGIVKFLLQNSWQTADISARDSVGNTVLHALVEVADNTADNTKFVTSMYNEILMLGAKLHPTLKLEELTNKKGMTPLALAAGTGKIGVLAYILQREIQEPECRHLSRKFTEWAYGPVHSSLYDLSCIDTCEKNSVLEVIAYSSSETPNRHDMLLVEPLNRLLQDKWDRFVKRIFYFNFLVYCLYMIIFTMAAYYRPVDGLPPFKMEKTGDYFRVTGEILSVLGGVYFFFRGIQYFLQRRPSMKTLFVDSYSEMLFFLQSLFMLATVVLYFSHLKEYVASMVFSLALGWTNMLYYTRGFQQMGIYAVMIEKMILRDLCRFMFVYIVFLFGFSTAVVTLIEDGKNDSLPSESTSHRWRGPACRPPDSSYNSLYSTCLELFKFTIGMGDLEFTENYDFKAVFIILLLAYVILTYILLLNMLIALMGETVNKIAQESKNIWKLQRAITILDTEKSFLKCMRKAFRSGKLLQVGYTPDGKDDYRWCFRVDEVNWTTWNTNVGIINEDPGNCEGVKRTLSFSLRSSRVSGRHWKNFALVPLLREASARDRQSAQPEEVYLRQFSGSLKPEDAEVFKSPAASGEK
Chain of Glutathione peroxidase 1 (Homo sapiens) (P07203 whole entry, looked up): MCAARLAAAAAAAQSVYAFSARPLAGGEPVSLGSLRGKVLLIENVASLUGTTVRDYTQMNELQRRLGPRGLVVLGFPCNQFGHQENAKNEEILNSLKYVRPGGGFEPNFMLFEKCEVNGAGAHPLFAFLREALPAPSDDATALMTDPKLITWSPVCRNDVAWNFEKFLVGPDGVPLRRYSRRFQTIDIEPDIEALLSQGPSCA

As to `CN1C2CCC1CC(NC(=O)c1nn(C)c3ccccc13)C2` (centres undefined), the call in experiment [1], in experiment [9], in experiment [11], in experiment [12], in experiment [14] and in experiment [15] was inactive. Further, the Potency entry in experiment [2], in experiment [3], in [4], in experiment [5], in [6] and in experiment [7] was “inactive” throughout. Also, the Potency result in [8] and in [10] was “inactive” each time. The activation in experiment [13] was 0.75% (inactive).

As to `NCC1OC(O[C@@H]2[C@H](O)[C@@H](OC3C(O)C(N)CC(N)C3OC3OC(CO)C(O)C(O)C3N)O[C@@H]2CO)C(N)C(O)C1O` (some centres undefined), the result in [1], in [9], in experiment [11], in experiment [12], in experiment [14] and in experiment [15] was inactive. The activity change, negative = inhibition in [16] was 1.08% (inactive). Also, the max response in experiment [16] (setting [21]) was -5.44%; in experiment [16] (setting [22]) it was -4.61%. For the same compound, the Potency result in experiment [2], in experiment [3], in [4], in [5], in experiment [6] and in [7] was “inactive” throughout. The Potency entry in [8], in [17] and in [10] was “inactive” throughout. In [13], the activation was 1.44% (inactive).

Take `OC[C@H]1O[C@@H](n2cnc3c(NCCc4ccccc4)ncnc32)[C@H](O)[C@H]1O`: the compound was classed as inactive in experiment [1], in experiment [9], in [11], in experiment [12], in experiment [14] and in experiment [15]. The activity change, negative = inhibition in [16] was -0.874% (inactive). The results for the max response in experiment [16] (setting [21]) and in experiment [16] (setting [22]) were -25.2% and -26.1%, respectively. Further, the Potency result in experiment [2], in experiment [3], in [4], in experiment [5], in [6] and in experiment [7] was “inactive” throughout. Further, the Potency entry in experiment [8], in experiment [17] and in experiment [10] was “inactive” each time. Moreover, the activation in [13] was -0.5% (inactive).

For the compound `Nc1nc(Nc2ccccc2)nc2c1ncn2[C@@H]1O[C@H](CO)[C@H](O)[C@H]1O`, the outcome in experiment [1], in experiment [9], in experiment [11], in experiment [12], in experiment [14] and in experiment [15] was inactive. In addition, the activity change, negative = inhibition in experiment [16] is -0.104% (inactive). The max response in experiment [16] (setting [21]) was -25.4%; in experiment [16] (setting [22]), -24.2%. In addition, the Potency result in [2], in experiment [3], in [8], in experiment [17] and in experiment [10] was “inactive” each time. Moreover, the activation in experiment [13] is 0.938% (inactive).

As for `CCc1cnn2c(NCc3ccc[n+]([O-])c3)cc(N3CCCC[C@H]3CCO)nc12`, in experiment [18], the Potency result was “inactive”. Moreover, the Potency in experiment [19] is 245 nM (active). Also, the Z-AUC in experiment [19] (measured here: PEO1 parental Z-AUC) was -2.15; in experiment [19] (measured here: PEO4 Z-AUC), -1.73. In addition, the activity change, negative = inhibition in experiment [20] was 5.42% (inactive).

In the case of `Nc1ncnc2c1ncn2[C@@H]1O[C@H](C(=O)NC2CC2)[C@H](O)[C@H]1O`, the result in experiment [1], in [9], in [11], in experiment [12], in [14] and in experiment [15] was inactive. Besides, the Potency entry in [2], in experiment [3], in experiment [4], in experiment [5], in [6] and in experiment [7] was “inactive” in each case. For the same compound, the Potency entry in [8], in experiment [17] and in [10] was “inactive” in each case. Also, the activation in experiment [13] is 1.12% (inactive).
